Compounds with a hit are over-represented: about 6.9% of the library has one in this group of screens.
NS3h inh CB – blocks HCV NS3 helicase binding to DNA | NS3h Cy5-dT15 DNA binding, fluorescence polarization | inhibition, % at 100 µM | 16,000 tested, 1.6% active;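 active = inhibition above the average over every tested compound plus 3 SD, cut at about 40% in these data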
Cy5 interf NS3h – enhances or quenches Cy5 fluorescence in NS3h assay; fluorescence interference ratio at 100 µM; 16,000 tested, 6% active; Cy5-dT15 DNA with NS3h, fluorescence interference; actives lie on both sides; signal over control mean, under 1 quenches;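 active = compound fluorescence over control fluorescence at most 0.8, a quencher, or at least a set upper limit, an enhancer; inactive = ratio between 0.8 and the set upper limit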
Active calls of the source: *.

SMILES	NS3h inh CB	Cy5 interf NS3h
CCN(CC)/C(=N\OCc1ccc(Cl)cc1Cl)c1nonc1N	15.9	0.67*
Cc1ccc(NC(=O)CN(c2cccc(Br)c2)S(=O)(=O)c2ccccc2)cc1	10.6	0.961
CCO/N=C1\CC(c2ccccc2)Cc2onc(C)c21 (stereo not drawn)	21.1	1.01
O=C(COc1cccc2ccccc12)NCC1CCCO1 (stereo not drawn)	10.5	0.772*
Cc1ccc(N2NC(=O)/C(=C/c3ccc(Cl)cc3)C2=O)cc1	24.9	0.675*
Cc1cc(C)nc(N=C(N)Nc2ccc(Cl)cc2C(=O)c2ccccc2)n1	0.7	0.792*
O=C(c1cccc(Br)c1)N1CCN(c2c(Cl)cccc2[N+](=O)[O-])CC1	16.1	0.933
CCOC(=O)c1c(NC(=O)c2ccc([N+](=O)[O-])cc2)sc2c1CCCCC2	-10.4	0.981
CC(=O)c1ccc(N2C(=O)c3c(Cl)c(Cl)c(Cl)c(Cl)c3C2=O)cc1	8.7	0.705*
COc1ccc(OC)c(NC(=O)CN(c2cccc([N+](=O)[O-])c2)S(=O)(=O)c2ccccc2)c1	19.5	0.667*
Cc1ccc(C2CC(C(F)(F)F)n3nc(C(=O)O)cc3N2)cc1 (stereo not drawn)	-4.9	1.04
Cc1cccc(C(=O)O/N=C(/N)Cc2cccc3ccccc23)c1	10.5	1.05
O=C(CCCC(=O)OCC(F)(F)C(F)F)Nc1ccc(F)cc1F	2.8	1.14
O=C(OCc1ccccc1)Sc1nnc(-c2ccc(Br)cc2)o1	14.1	0.781*
Cc1cccc(C(=O)Oc2ccc(/C=C3/SC(=S)N(c4ccccc4)C3=O)cc2)c1	3.6	1.09
CCc1ccc(OCC(=O)Nc2ccc3ccccc3c2)cc1	15.9	0.966
CCN(CC)CCNc1ccc(Nc2ccnc3cc4ccccc4cc23)cc1	7.3	0.576*
COc1ccc(N2C(=O)/C(=C\c3ccsc3)SC2=S)cc1	15.4	1.01
O=C(c1nn2c(c1Cl)NC(c1ccccc1)CC2C(F)(F)F)N1CCN(c2ccc(F)cc2)CC1 (stereo not drawn)	28.4	0.99
CC(NC(=O)c1ccc(Br)cc1)c1ccccc1 (stereo not drawn)	12.4	0.787*
Cc1ccccc1/C=N\N1CCN(Cc2cccc3ccccc23)CC1	21.0	0.937
O=C(CSc1nnc2c(n1)[nH]c1ccccc12)NCCO	-0.3	1.06
CC(C1CC1)N(Cc1ccccc1)C(=O)c1ccc(F)cc1 (stereo not drawn)	9.6	0.594*
O=C(COc1ccc([N+](=O)[O-])cc1)Nc1ccc2oc(-c3ccccc3F)nc2c1	2.2	1.04
COc1ccccc1NC(=O)CSc1cc(Cl)ccc1Cl	6.1	0.969
SMILES	NS3h inh CB	Cy5 interf NS3h
O=C1Nc2ccc([N+](=O)[O-])cc2C1=Nc1ccc(-c2ccc(N=C3C(=O)Nc4ccc([N+](=O)[O-])cc43)cc2)cc1	7.9	0.77*
COC(=O)C1=C(C)N=C2SCCC(=O)N2C1c1ccc(OC)cc1 (stereo not drawn)	8.7	1.02
O=C1OC(c2ccccc2F)=N/C1=C\c1ccc(Br)cc1	3.6	1.08
Cc1ccccc1C(=O)Nc1ccc(-c2cnc(-c3ccc(NC(=O)c4ccccc4C)cc3)nc2)cc1	17.7	0.751*
O=[N+]([O-])c1ccccc1NC(=NS(=O)(=O)c1ccc(Cl)cc1)c1ccccc1	19.5	0.69*
COC(=O)c1ccccc1NC(=O)COc1ccc(Br)cc1	12.2	0.959
O=C(CN(c1cccc(Cl)c1)S(=O)(=O)c1ccccc1)N1CCc2ccccc2C1	15.1	0.998
CN(C1=NC(=O)S/C1=C\c1ccc([N+](=O)[O-])cc1)c1ccc(O)cc1	33.2	0.924
COc1ccccc1C=NN1CCN(Cc2ccc(C)cc2C)CC1	8.8	0.963
N/C(=N/OC(=O)c1ccc(Cl)cc1Cl)c1cccnc1	-27.4	1.15
COc1ccccc1NC(=O)/C(=C/c1ccco1)NC(=O)c1ccc(C)cc1	10.0	1.3*
O=[N+]([O-])c1ccc(-c2cn3c(n2)sc2ccccc23)cc1	2.2	0.648*
COc1cccc(NC(=O)CSc2nc3ccccc3o2)c1	11.5	0.666*
COc1ccc(CCNC(=O)COc2cccc3ccccc23)cc1	11.9	1.01
COc1ccccc1N1C(=O)NC(=O)/C(=C\c2ccc(Br)cc2)C1=O	18.9	0.924
O=C(NC(CO)C(O)c1ccc([N+](=O)[O-])cc1)c1ccc2ccccc2n1 (stereo not drawn)	0.3	0.622*
Cc1ccc(CSCCNC(=O)CN(c2cccc([N+](=O)[O-])c2)S(=O)(=O)c2ccccc2)cc1	20.4	1.06
N#Cc1ccccc1N=C1C(=O)Nc2ccccc21	3.6	1.08
CN(C1=NC(=O)/C(=C\C(Cl)=C\c2ccc([N+](=O)[O-])cc2)S1)c1ccc(O)cc1	1.2	0.405*
Cc1ccc(OCc2nnc(NC(=O)Nc3ccccc3)s2)cc1	-0.6	0.952
CSC1=C(C#N)C2(CCCCC2)C(C#N)C(=O)N1 (stereo not drawn)	-1.6	1.01
O=C(CN(c1ccc(F)cc1)S(=O)(=O)c1ccccc1)Nc1ccccc1	11.6	0.94
CCOC(=O)c1cccc(NC(=O)c2ccco2)c1	15.9	0.683*
CCOc1cccc(C(=O)Nc2ccc3nn(-c4ccc(F)cc4)nc3c2)c1	-24.4	1.06
O=C(Cc1ccccc1)NC(c1ccccc1)c1c(O)ccc2ccccc12 (stereo not drawn)	14.1	0.978
SMILES	NS3h inh CB	Cy5 interf NS3h
CCCNC(=O)c1cc2nc(-c3ccc(OC)cc3)cc(C(F)(F)F)n2n1	12.2	0.914
O=C1NC(=O)N(c2ccccc2)C(=O)/C1=C\c1ccc(-c2ccc([N+](=O)[O-])cc2Cl)o1	-3.4	0.817
O=[N+]([O-])c1ccc(-c2nc(Cc3c(F)cccc3Cl)no2)cc1	6.2	0.971
CC(=O)CC(=O)NC(C)c1ccccc1 (stereo not drawn)	3.2	0.969
N#Cc1c2n(c3c(=O)n(CC(=O)c4ccccc4)cnc13)CCCCC2	-5.2	1.01
Cc1ccc(-c2cc(C(F)(F)F)n3nc(C(=O)OC(C)C)cc3n2)cc1	3.8	0.98
CC(=O)Nc1cccc(Oc2ccc3c(c2)C(=O)N(c2ccccc2)C3=O)c1	8.2	0.992
C=C(NC(C)=O)C(=O)c1ccc([N+](=O)[O-])cc1	0.7	0.964
CC(C)(C)CC(C)(C)NC(=O)c1ccc2nccnc2c1	4.0	0.609*
CCCCCCN1C(=O)C(=O)C(=C(O)c2ccccc2)C1c1ccc(OC)c(O)c1 (stereo not drawn)	-1.7	0.955
COc1ccc(NC(=O)c2ccc(C)c([N+](=O)[O-])c2)cc1	13.3	0.736*
Cc1ccc(C(=O)Nc2ccccc2C(=O)NC(Cc2c[nH]c3ccccc23)C(=O)O)cc1 (stereo not drawn)	16.6	0.983
COc1ccc(OC)c(NC(=O)CN(c2ccccc2)S(=O)(=O)c2ccccc2[N+](=O)[O-])c1	12.3	0.753*
O=C(CSc1nc2ccccc2o1)OCC(=O)c1ccc(F)cc1	6.7	0.933
Cc1cc(C)n(S(=O)(=O)c2ccc3c(c2)C(=O)c2cc(S(=O)(=O)n4nc(C)cc4C)ccc2-3)n1	-57.2	0.64*
Cc1cc(/C=C(\C#N)C(=O)NCC2CCCO2)c(C)n1-c1ccc(F)cc1 (stereo not drawn)	-7.1	1.05
COc1ccc(N(CC(=O)Nc2ccc(Cl)cc2C)S(=O)(=O)c2ccc(C)c([N+](=O)[O-])c2)cc1	19.5	0.676*
CCOC(=O)c1c(NC(=O)Cn2cnc([N+](=O)[O-])n2)sc2c1CCC2	8.7	0.572*
CN(C)c1ccc(NC(=O)c2ccc(Cl)cc2)cc1	10.5	0.897

Screens: PubChem, Milwaukee Institute for Drug Discovery
